PubChem BioAssay AID1159580 (chemical genetic matrix, 2015)
Several values for one entry are separate records, joined by “and”; a condition that tells them apart may be missing. Equal values may be shown once. About 2,000 (36%) of roughly 5,500 compounds were called active. Inconclusive results (about 18%) are left out. No stated cut-off is given here; in the data, active means normalized growth mostly below about 0.91 (no sharp cut-off); inconclusive means no clear call, values can overlap the other calls; inactive means mostly above about 0.92. The list shows a part of the results.

Assay: chemical genetic growth profiling, strain panel (AID 1159580);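 further: tested at 20 µM; growth read once vehicle control cultures reached saturation at 30 °C; 1 = growth at the plate median or of vehicle wells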
Settings: S. cerevisiae deletion strains, growth OD

Measured: normalized growth

O=c1cc(-c2ccccc2)oc2cc(O)c(O)c(O)c12
active: locus YAL013W, strain DEP1, stronger effect = lower value 0.367 | locus YAL021C, strain ccr4, stronger effect = lower value 0.0818 | locus YAL026C, strain drs2, stronger effect = lower value 0.198 | locus YAL030W, strain snc1, stronger effect = lower value 0.562 | locus YBL061C, strain skt5, stronger effect = lower value 0.449 | locus YBR009C, strain hhf1, stronger effect = lower value 0.535 | locus YBR023C, strain chs3, stronger effect = lower value 0.279 | locus YBR171W, strain sec66, stronger effect = lower value 0.386 | locus YBR229C, strain ROT2, stronger effect = lower value 0.458 | locus YBR231C, strain swc5, stronger effect = lower value 0.29 | locus YBR279W, strain paf1, stronger effect = lower value 0.574 | locus YCL011C, strain gbp2, stronger effect = lower value 0.565 | locus YCL016C, strain dcc1, stronger effect = lower value 0.683 | locus YCL029C, strain bik1, stronger effect = lower value 0.174 | locus YCL069W, strain vba3, stronger effect = lower value 0.608 | locus YCR088W, strain abp1, stronger effect = lower value 0.604 | locus YDL005C, strain med2, stronger effect = lower value 0.636 | locus YDL035C, strain GPR1, stronger effect = lower value 0.402 | locus YDL040C, strain nat1, stronger effect = lower value 0.612 | locus YDL074C, strain BRE1, stronger effect = lower value 0.219 | locus YDL101C, strain DUN1, stronger effect = lower value 0.115 | locus YDL134C, strain PPH21, stronger effect = lower value 0.586 | locus YDL185W, strain tfp1, stronger effect = lower value 0.549 | locus YDL192W, strain arf1, stronger effect = lower value 0.512 | locus YDR001C, strain nth1, stronger effect = lower value 0.721 | locus YDR069C, strain doa4, stronger effect = lower value 0.127 | locus YDR101C, strain arx1, stronger effect = lower value 0.176 | locus YDR137W, strain rgp1, stronger effect = lower value 0.161 | locus YDR150W, strain NUM1, stronger effect = lower value 0.591 | locus YDR159W, strain sac3, stronger effect = lower value 0.148 | locus YDR162C, strain NBP2, stronger effect = lower value 0.224 | locus YDR195W, strain ref2 0.327 | locus YDR297W, strain sur2, stronger effect = lower value 0.445 | locus YDR318W, strain mcm21, stronger effect = lower value 0.589 | locus YDR334W, strain swr1, stronger effect = lower value 0.351 | locus YDR335W, strain msn5, stronger effect = lower value 0.138 | locus YDR388W, stronger effect = lower value 0.555 | locus YDR392W, strain spt3, stronger effect = lower value 0.562 | locus YDR502C, strain sam2, stronger effect = lower value 0.214 | locus YEL003W, strain gim4, stronger effect = lower value 0.291 | locus YEL037C, strain rad23, stronger effect = lower value 0.407 | locus YEL061C, strain CIN8 (second series), stronger effect = lower value 0.695 | locus YEL061C, strain CIN8, stronger effect = lower value 0.496 | locus YER015W, strain faa2, stronger effect = lower value 0.287 | locus YER016W, strain bim1, stronger effect = lower value 0.736 | locus YER110C, stronger effect = lower value 0.851 | locus YER111C, strain swi4, stronger effect = lower value 0.113 | locus YER155C, strain BEM2 (second series), stronger effect = lower value 0.338 | locus YER155C, strain BEM2, stronger effect = lower value 0.449 | locus YER167W, strain BCK2, stronger effect = lower value 0.573 | locus YFR010W, strain ubp6, stronger effect = lower value 0.218 | locus YGL078C, strain dbp3, stronger effect = lower value 0.84 | locus YGL086W, strain mad1, stronger effect = lower value 0.636 | locus YGL167C, strain pmr1, stronger effect = lower value 0.396 | locus YGL173C, strain kem1, stronger effect = lower value 0.23 | locus YGL227W, strain vid30, stronger effect = lower value 0.677 | locus YGL240W, strain doc1, stronger effect = lower value 0.657 | locus YGL248W, strain PDE1, stronger effect = lower value 0.561 | locus YGL253W, strain hxk2, stronger effect = lower value 0.485 | locus YGR078C, strain PAC10, stronger effect = lower value 0.536 | locus YGR135W, strain pre9, stronger effect = lower value 0.443 | locus YGR229C, strain SMI1, stronger effect = lower value 0.107 | locus YGR252W, strain gcn5, stronger effect = lower value 0.576 | locus YHR013C, strain ard1, stronger effect = lower value 0.504 | locus YHR027C, strain rpn1, stronger effect = lower value 0.295 | locus YHR030C, strain SLT2, stronger effect = lower value 0.304 and 0.677 | locus YHR079C, strain IRE1 (second series), stronger effect = lower value 0.139 | locus YHR079C, strain IRE1, stronger effect = lower value 0.612 | locus YHR094C, strain hxt1, stronger effect = lower value 0.699 | locus YHR129C, strain ARP1, stronger effect = lower value 0.531 | locus YHR142W, strain chs7, stronger effect = lower value 0.285 | locus YHR200W, strain rpn10, stronger effect = lower value 0.604 | locus YIL066C, strain RNR3, stronger effect = lower value 0.425 | locus YIL073C, strain SPO22, stronger effect = lower value 0.381 | locus YIL125W, strain kgd1, stronger effect = lower value 0.808 | locus YIR030C, strain dcg1, stronger effect = lower value 0.359 | locus YJL092W, strain hpr5, stronger effect = lower value 0.531 | locus YJL095W, strain BCK1 (second series), stronger effect = lower value 0.218 | locus YJL095W, strain BCK1, stronger effect = lower value 0.0738 and 0.684 | locus YJL115W, strain asf1, stronger effect = lower value 0.648 | locus YJL129C, strain trk1, stronger effect = lower value 0.312 | locus YJL134W, strain LCB3, stronger effect = lower value 0.588 | locus YJL154C, strain vps35, stronger effect = lower value 0.68 | locus YJL164C, strain tpk1, stronger effect = lower value 0.347 | locus YJL166W, strain qcr8, stronger effect = lower value 0.437 | locus YJL168C, strain set2, stronger effect = lower value 0.808 | locus YJL187C, strain SWE1 (second series), stronger effect = lower value 0.106 | locus YJR043C, strain POL32, stronger effect = lower value 0.288 | locus YJR066W, strain TOR1, stronger effect = lower value 0.68 | locus YJR075W, strain HOC1, stronger effect = lower value 0.558
inactive: locus YBR021W, strain FUR4, stronger effect = lower value 0.885
